Screening results (PubChem BioAssay)
ssDAF12 agonist = activates DAF-12 receptor from parasite S. stercoralis; HEK293 ssDAF-12/GRIP1 lit1-tk-luc reporter, luminescence; % of 3 µM dafachronic acid response; activation, % at 6.8 µM; 370,000 tested, 1% active; AID 652126;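 active means activation above the mean over all tested compounds plus 3 SD, cut at about 0.9% in these data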;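 further: 0% = DMSO-only wells and 100% = 3 µM delta7-dafachronic acid wells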
hcDAF-12 act = H. contortus DAF-12 activation, primary screen. HEK293 hcDAF-12 lit1-tk-luc reporter, luminescence; 0% DMSO, 100% Δ7-dafachronic acid. 370,000 tested, 1.4% active. activation, % at 6.8 µM;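 active means activation above the mean of all tested compounds plus 3 SD, cut at about 5.5% in these data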;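 further: 100% = response to 3 µM Δ7-dafachronic acid high control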
DAX1 inh-1 = NR0B1 (DAX1) inhibition. P51843. HEK293 Gal4-DAX1 luciferase reporter, luminescence. inhibition, % at 6.75 µM. 340,000 tested, 0.99% active. AID 504766;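 active means inhibition above the mean over all tested compounds plus 3 SD, cut at about 4.2% in these data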;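 further: 0% = DAX1-transfected cells with DMSO and 100% = empty-vector control cells with DMSO; inhibition shows as a rise in luminescence from relieved DAX1 repression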
hgDAF12 agonist = agonists of H. glycines DAF-12 nuclear receptor. HEK293 GAL4-hgDAF12 UAS-luciferase reporter, agonist luminescence; normalized to butyrate control. activation, % at 6.8 µM. 370,000 tested, 1.8% active. AID 687014;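 active means activation above a cutoff set at the mean of all screened compounds plus 3 SD, cut at about 10% in these data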;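 further: 0% = DMSO wells and 100% = sodium butyrate wells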
DAX1 inh-2 = inhibitors of DAX1 repression of SF-1 activated StAR promoter | AID 652010 | HEK293T StAR-luciferase reporter, SF-1/DAX-1 repression relief | 370,000 tested, 1.1% active | inhibition, % at 6.8 µM;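 active means inhibition above the mean over all tested compounds plus 3 SD, cut at about 3.6% in these data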;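 further: 0% = DAX-1 cells with DMSO and 100% = cells lacking DAX-1 with DMSO; higher inhibition means more luminescence from relief of DAX-1 repression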
LXR ag = activates human LXR-beta, counter-screen for hcDAF-12 agonists; activation, % at 6.8 µM; AID 743027; shares compounds with hcDAF-12 act; 3,400 tested, under 10 active; HEK293 Gal4-LXR tk-luc reporter, luminescence, 24 h; normalized: DMSO 0%, positive control 100%;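 active means mean percent activation of the reporter above a cutoff set as the average over tested compounds plus their standard deviation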
Target sequence (P55055 whole entry, looked up, the tested form may be a part): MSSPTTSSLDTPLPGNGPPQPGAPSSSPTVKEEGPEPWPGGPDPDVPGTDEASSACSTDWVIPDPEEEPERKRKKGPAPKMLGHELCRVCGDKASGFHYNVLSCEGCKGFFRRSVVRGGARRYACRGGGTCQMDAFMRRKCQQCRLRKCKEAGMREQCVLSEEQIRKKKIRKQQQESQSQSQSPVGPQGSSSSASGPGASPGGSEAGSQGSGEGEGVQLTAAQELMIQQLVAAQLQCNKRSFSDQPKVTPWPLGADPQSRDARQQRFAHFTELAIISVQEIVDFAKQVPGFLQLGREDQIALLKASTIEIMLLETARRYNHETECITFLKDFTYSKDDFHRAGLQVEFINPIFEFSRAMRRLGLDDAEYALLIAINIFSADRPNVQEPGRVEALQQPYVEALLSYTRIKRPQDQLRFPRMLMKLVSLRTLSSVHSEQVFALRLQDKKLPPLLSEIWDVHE
hcDAF12 conf = confirmation of H. contortus DAF-12 agonists | shares compounds with hcDAF-12 act | HEK293 hcDAF-12 lit1-tk-luc reporter, luminescence; % of Δ7-dafachronic acid response | activation, % at 6.8 µM | 3,400 tested, 61% active | AID 743032;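 active means mean activation across triplicate tests above the threshold derived from the earlier primary screen, cut at about 5.5% in these data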;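 further: 0% = DMSO only wells and 100% = 3 µM Δ7-dafachronic acid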
* = called active by the depositor; . = no result given. In the library only some 4.1% were active in any assay of this set; here they are far more common.

SMILES	ssDAF12 agonist	hcDAF-12 act	DAX1 inh-1	hgDAF12 agonist	DAX1 inh-2	LXR ag	hcDAF12 conf
Cc1ccc(S(=O)(=O)Nc2cc3c(C(=O)O)c(C)oc3c3ccccc23)c(C)c1	-0.5	0.7	1.9	-1.9	-0.2	.	.
CCOc1cc(N2CCOCC2)c(OCC)cc1NC(=O)Cn1cnnn1	-1.0	-0.3	-0.1	-1.1	0.7	.	.
Cc1cc(N2CCN(C(=O)OC(C)(C)C)C[C@@H]2C)ccc1N1CCN(Cc2ccccc2)[C@H](C)C1	-0.4	-1.6	.	0.9	1.2	.	.
Nc1ccc(N=Nc2ccccc2)c2cccnc12	0.8	7.4*	1.5	5.5	0.1	0.4	9.5*
O=C(NCC1CCN(C(=O)C(=O)c2cccs2)CC1)c1ccc2c(c1)CCO2	-0.5	-1.4	.	1.3	0.0	.	.
O=C(O)CSCC(=O)N1N=C2/C(=C/c3ccccc3)CCCC2C1c1ccccc1 (stereo unspecified)	0.3	1.6	-0.9	0.9	-0.3	.	.
O=C(Nc1ccc(Cl)cc1Cl)c1ccc(Br)o1	0.1	8.2*	2.0	8.3	1.0	0.7	6.4*
c1ccc(COc2ccc(OCCCN3CCCC3)cc2)cc1	0.3	7.3*	-0.1	8.2	4.4*	1.4	9.4*
COc1ccc2c(c1)CN1C(=O)N(Cc3ccccc3)S(=O)(=O)CC21 (stereo unspecified)	-0.3	-1.3	.	3.9	-0.6	.	.
CN[C@H]1C[C@H]2c3[nH]c4ccccc4c3CCN2C(=O)[C@H]1[C@H](C)O	0.1	8.1*	-0.1	3.8	1.9	0.0	2.6
c1ccc(-c2nc(-c3cccnc3)n[nH]2)cc1	-0.6	1.3	.	7.2	-0.2	.	.
CN(C)C(=S)N=Nc1[nH]c2ccccc2c1O	1.4*	7.3*	.	12.7*	1.3	0.1	3.3
Cc1ccccc1C(=O)O/N=C(\N)c1ccccc1	0.9*	10.4*	3.6	8.4	3.0	2.4	25.1*
O=C1c2cccc3c(N4CCOCC4)c([N+](=O)[O-])cc(c23)C(=O)N1c1cccc2ccccc12	-1.1	6.8*	0.5	-0.2	0.4	-0.4	-0.7
Cn1c(=NC(=O)c2ccc(S(=O)(=O)N3CCCc4ccccc43)cc2)sc2cc(S(C)(=O)=O)ccc21	-1.6	0.3	0.6	-3.0	-0.1	.	.
O=C(NCc1ccccc1)[C@H]1CCCN1C(=O)[C@H]1CCCN1C(=O)c1cccc(Cl)c1	-0.8	-1.0	.	0.9	-0.1	.	.
Cc1cccc(CCNC(=O)Cn2nc(-c3ccccc3)ccc2=O)c1	-0.5	-3.1	.	1.3	-0.9	.	.
Cc1cc(N2CCN(C(=O)OC(C)(C)C)C[C@H]2C)ccc1N1CCN(Cc2ccccc2)[C@@H](C)C1	-0.7	-1.2	.	3.8	-2.7	.	.
COc1cc(O)c(C(C)=O)c(OC)c1	-1.6	-0.5	0.0	-0.7	-0.4	.	.
CC(=O)Nc1cccc(NC(=S)Nc2cccc(Cl)c2Cl)c1	-1.6	-0.6	0.6	-2.8	-0.1	.	.
Cc1ccc(C=Nc2cc([N+](=O)[O-])ccc2C)s1	0.1	6.9*	-0.4	3.6	-0.2	-0.3	1.4
COc1ccc(CCNC(=O)CC(Cc2ccccc2)C(=O)O)cc1OC (stereo unspecified)	-0.6	-1.8	1.0	-3.5	2.1	.	.
O=C(Nc1ccccc1Cl)c1csc(-c2cccnc2)n1	2.8*	7.6*	5.0*	9.0	0.0	0.2	6.7*
CCN1CCN(C(=O)c2cc3c(-c4ccc(Cl)cc4)nn(C)c3s2)CC1	1.2*	7.6*	4.5*	3.7	0.8	-0.2	6.6*
COC(=O)C1=C(Nc2ccccc2NC(=O)c2ccccc2C(=O)O)CSC1	1.7*	7.5*	2.7	9.0	2.9	0.0	3.7
SMILES	ssDAF12 agonist	hcDAF-12 act	DAX1 inh-1	hgDAF12 agonist	DAX1 inh-2	LXR ag	hcDAF12 conf
Clc1ncccc1-c1nnn(-c2ccccc2)n1	0.3	6.8*	0.6	13.1*	2.4	1.5	7.0*
C#CCOCCOCCOCCNc1nc(N2CCN(C(=O)[C@H](CCCCN)n3cc([C@@H](N)CC(C)C)nn3)CC2)nc(N2CCN(C(=O)[C@H](Cc3cc4ccccc4[nH]3)n3cc([C@@H](N)CC(C)C)nn3)CC2)n1	-0.5	8.1*	.	4.4	.	-0.4	4.4
Nc1ccccc1-c1nc2ccccc2s1	1.9*	11.5*	2.3	26.5*	2.9	0.9	10.4*
Cc1cc(=O)oc2cc(NC(=O)c3ccccc3OC(F)F)ccc12	1.6*	7.3*	0.4	9.9	1.6	0.5	9.6*
CCNC(=O)N1CCN(c2ccc(N3CCN(C(=O)NCC)[C@@H](C)C3)c(C)c2)[C@H](C)C1	-1.0	-0.5	.	0.4	0.1	.	.
COc1cccc(C(=O)Nc2nc3ccccc3[nH]2)c1	-0.1	7.4*	-3.9	11.3*	2.8	1.6	8.0*
Clc1ccccc1C1SCC2Nc3ccccc3CN21 (stereo unspecified)	-0.3	7.1*	1.2	4.9	0.9	0.0	7.1*
C[C@@H]1[C@H](c2ccccc2)OC(O)([C@H](Cc2ccccc2)NC(=O)OC(C)(C)C)CN1C (stereo partly specified)	-1.6	-1.3	.	2.6	.	.	.
Cc1cc(SCC(=O)c2ccccc2)nc(=O)[nH]1	-0.2	5.5	1.9	5.6	1.6	.	.
O=C(Nc1nc2ccccc2[nH]1)c1cccc(Br)c1	0.7	8.6*	0.3	12.1*	1.0	1.2	7.1*
CCOC(=O)C1CCN(C(=O)C2(NC(=O)NC3CCCCC3)CCCCC2)CC1	-1.4	-1.5	-0.2	0.4	-0.1	.	.
Cc1cc2ncc(-c3cccs3)nc2cc1C	2.1*	15.2*	-1.0	18.5*	2.8	2.5	17.5*
CN(C)c1oc(/C=C/c2ccccc2)nc1C#N	0.1	6.7*	1.6	8.2	1.6	0.7	5.5
COc1ccc(-c2nc3ccccc3c(=O)[nH]2)cc1	0.4	7.4*	2.0	12.8*	2.6	1.1	8.4*
